Common to all, as to assay: NCI-60 one-dose screen, 48 h (100 = growth as untreated, 0 = no growth, -100 = all killed)
Test [1] deals with HCT-15 colon. The note with it: 10 µM unless noted.
Test [2] deals with HT29 colon. Particulars: 10 µM unless noted.
For test [3], the system named is SNB-75 CNS. The note with it: 10 µM unless noted.
Test [4] relates to SNB-19 CNS. The note with it: 10 µM unless noted.
Test [5] has as its system U251 CNS. Particulars: 10 µM unless noted.
For test [6], the system named is PC-3 prostate. The note with it: 10 µM unless noted.
Test [7] has as its system SK-MEL-5 melanoma. The note with it: 10 µM unless noted.
The subject of test [8] is UACC-62 melanoma. Particulars: 10 µM unless noted.
The subject of test [9] is LOX IMVI melanoma. The note with it: 10 µM unless noted.
Test [10] concerns SK-MEL-28 melanoma. The note with it: 10 µM unless noted.
Test [11] has as its system SN12C renal. Particulars: 10 µM unless noted.
For test [12], the system named is UO-31 renal. The note with it: 10 µM unless noted.
Test [13] has as its system TK-10 renal. Particulars: 10 µM unless noted.
In test [14] the test system is CAKI-1 renal. The note with it: 10 µM unless noted.
The subject of test [15] is A498 renal. The note with it: 10 µM unless noted.
The subject of test [16] is MOLT-4 leukemia. The note with it: 10 µM unless noted.
Test [17] has as its system SK-MEL-2 melanoma. The note with it: 10 µM unless noted.
Test [18] has as its system ACHN renal. Particulars: 10 µM unless noted.
In test [19] the test system is EKVX NSCLC. Particulars: 10 µM.
Test [20] concerns CCRF-CEM leukemia. The note with it: 10 µM.

The panel holds about 83,000 compounds, 20% with a hit somewhere; the sample as a whole holds those more often.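 Assay: single dose, 48 h. Readout: percent growth (0 = no net growth; negative = cell death). Active: <10.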 Unmarked numbers belong to inactive results. Calls of active or inactive are those of the source.

For the compound `CCn1cnc(C[C@H](NC(=O)[C@@H](NC(=O)Nc2cc(C(F)(F)F)cc(C(F)(F)F)c2)C(C)(C)C)C(=O)OC)c1`, the growth is -68% [100 µM] (active) in test [1]; -82.9% [100 µM] (active) in test [2]; -98.8% [100 µM] (active) in test [3]; -98.2% [100 µM] (active) in [4]; -94.5% [100 µM] (active) in [5]; -91.2% [100 µM] (active) in test [6]. Also, the growth in [7] is -98% [100 µM] (active); in test [8], -98.7% [100 µM] (active); in test [9], -87.4% [100 µM] (active); in [10] it was -96% [100 µM] (active); in [11], -96.2% [100 µM] (active); in test [12], -94.1% [100 µM] (active). Further, the growth is -97.6% [100 µM] (active) in [13], -96% [100 µM] (active) in test [14], -91.6% [100 µM] (active) in test [15] and -49% [100 µM] (active) in [16].

As for `COC(=O)C(N)CC(C)C` (stereo unspecified), the growth was 103% in test [1]; 102% in [2]; 93.9% in test [3]; 100% in test [4]; 98% in test [5]; 97.9% in [6]. The growth is 103% in test [7]; 95.8% in test [9]; 108% in test [10]; 101% in [17]; 90.5% in test [12]; 90.6% in test [13]. The growth in test [18] was 97.4%; in [14], 99.7%; in test [15], 105%; in [16], 91.9%.

Take `CCOC(=O)NC1=NCC(C)(C)S1`: the growth in test [1] is 104%; in [2], 91.3%; in test [3], 91.2%; in [4] it was 98.1%; in test [5] it was 101%; in test [7], 98.3%. Further, the growth in test [8] was 93.6%; in [9], 94.4%; in test [10], 99.9%; in [17], 102%; in test [19], 98.2%; in test [11] it was 93.8%. For the same compound, the growth in test [12] is 86.9%; in test [13], 98.4%; in test [18] it was 107%; in test [14], 99.7%; in [15] it was 68.4%; in test [20], 98.4%. Besides, the growth in test [16] was 83.8%.

As for `O=Nc1c(-c2c(O)[nH]c3cc(Br)ccc23)[nH]c2ccccc12`, the growth is 1.93% (active) in test [1]; 0.864% (active) in test [2]; -13.3% (active) in test [3]; 15.1% in test [4]; 29.4% in test [5]; -2.93% (active) in test [6]. The growth in test [8] is 38.9%; in [9], 8.85% (active); in [10], -100% (active); in [17], -66.5% (active); in test [19], 29.8%; in test [11] it was 16.7%. In addition, the growth in test [12] is -28.9% (active); in [13] it was -10.5% (active); in test [18], 0.906% (active); in test [14], 2.36% (active); in test [20] it was -6.73% (active); in test [16] it was -68.9% (active).

With `CCCCCCCCCC[N+](C)(C)N`, the growth in test [1] was 101%; in [2], 85.4%; in test [3] it was 78.9%; in test [4] it was 87.2%; in [5], 91.8%; in test [6], 62.4%. In addition, the growth in test [7] is 96.7%; in [8], 106%; in test [10] it was 110%; in [17], 105%; in [11], 103%; in [12], 90.3%. For the same compound, the growth was 74.4% in test [13]; 105% in test [18]; 78.4% in [14]; 105% in [15]; 80.5% in test [16].

For the compound `CCCCCCCCCCCC(=O)OC(C)C(=O)Nc1ccccc1` (stereo unspecified), the growth in [1] was 97%; in test [2], 99.7%; in [3], 71.9%; in test [4], 95.1%; in test [5] it was 97.7%; in [6] it was 90.3%. The growth was 118% in test [7]; 100% in [8]; 108% in test [10]; 97.6% in test [17]; 93% in test [11]; 78.2% in test [12]. Moreover, the growth in test [13] was 94.9%; in test [18], 87.6%; in test [14] it was 91.2%; in test [15], 103%; in [16], 96.1%.

Turning to `CC[C@@H](C)/C=C(C)/C=C/C(=O)c1c(O)c(-c2ccc(OC(=O)[C@@]34CC[C@@](C)(C(=O)O3)C4(C)C)cc2)cn(O)c1=O`, the growth is 27% in [1]; 59.7% in test [2]; 30.6% in test [3]; 36.8% in test [4]; 15.7% in test [5]; -4% (active) in [7]. The growth in test [8] was 5.24% (active); in [9], 0.589% (active); in [10], 26.8%; in test [17], 17.8%; in test [19], 22.3%; in test [11] it was 30.4%. The growth was -26.4% (active) in [12]; 44.9% in test [13]; 9.64% (active) in test [18]; -27% (active) in test [14]; 49.8% in [15].

As to `CCOC(=O)CNS(=O)(=O)CC(=O)c1ccccc1`, the growth in test [1] was 110%; in test [2], 80.1%; in test [3] it was 69.4%; in test [4] it was 94.3%; in [5] it was 96.7%; in test [6] it was 92%. Further, the growth in test [8] is 95.3%; in test [9], 104%; in test [10] it was 127%; in test [17], 128%; in test [19], 90.3%; in [11] it was 84.2%. Besides, the growth is 86.6% in test [12]; 80.9% in test [13]; 99.5% in [18]; 93% in test [14]; 117% in test [15]; 105% in test [20]. In addition, the growth in test [16] was 109%.

`N#Cc1ccc(OCc2nc(N)nc(N)c2-c2ccc(Cl)c(Cl)c2)cc1`: the growth in test [1] was 20.9%; in test [2], 10.8%; in test [3] it was 65.6%; in [4] it was 38.2%; in test [5], 20.5%; in test [6], 18.9%. The growth was 23.4% in [7]; 12.2% in [8]; 11.1% in test [9]; 54.4% in test [10]; 40.4% in test [12]; 40.9% in test [13]. The growth in [18] was 19.4%; in test [14], 13.9%; in test [15], 38.5%; in test [20], 18.5%; in [16] it was 22.9%.

The record behind these values is PubChem BioAssay (NCI).
